Screens (PubChem BioAssay)
KCNQ2 pot: enhances the rat KCNQ2 potassium channel | O88943 | CHO-K1 KCNQ2, FluxOR thallium flux fluorescence; active compounds read high | B-score at 10 µM | actives 0.54% (n = 310,000) | AID 2239;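 active = fluorescence ratio B-score at least 3 SD of library B-scores, with initial fluorescence B-score within 3 of them, cut at about 5.3 in these data; same plate scores as AID 2156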;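 also: B-score of peak minus minimum over baseline fluorescence ratio after K+ and Tl+ stimulus; positive B-score means potentiation of KCNQ2 with more thallium influx and brighter signal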
Target sequence (O88943 whole entry, looked up): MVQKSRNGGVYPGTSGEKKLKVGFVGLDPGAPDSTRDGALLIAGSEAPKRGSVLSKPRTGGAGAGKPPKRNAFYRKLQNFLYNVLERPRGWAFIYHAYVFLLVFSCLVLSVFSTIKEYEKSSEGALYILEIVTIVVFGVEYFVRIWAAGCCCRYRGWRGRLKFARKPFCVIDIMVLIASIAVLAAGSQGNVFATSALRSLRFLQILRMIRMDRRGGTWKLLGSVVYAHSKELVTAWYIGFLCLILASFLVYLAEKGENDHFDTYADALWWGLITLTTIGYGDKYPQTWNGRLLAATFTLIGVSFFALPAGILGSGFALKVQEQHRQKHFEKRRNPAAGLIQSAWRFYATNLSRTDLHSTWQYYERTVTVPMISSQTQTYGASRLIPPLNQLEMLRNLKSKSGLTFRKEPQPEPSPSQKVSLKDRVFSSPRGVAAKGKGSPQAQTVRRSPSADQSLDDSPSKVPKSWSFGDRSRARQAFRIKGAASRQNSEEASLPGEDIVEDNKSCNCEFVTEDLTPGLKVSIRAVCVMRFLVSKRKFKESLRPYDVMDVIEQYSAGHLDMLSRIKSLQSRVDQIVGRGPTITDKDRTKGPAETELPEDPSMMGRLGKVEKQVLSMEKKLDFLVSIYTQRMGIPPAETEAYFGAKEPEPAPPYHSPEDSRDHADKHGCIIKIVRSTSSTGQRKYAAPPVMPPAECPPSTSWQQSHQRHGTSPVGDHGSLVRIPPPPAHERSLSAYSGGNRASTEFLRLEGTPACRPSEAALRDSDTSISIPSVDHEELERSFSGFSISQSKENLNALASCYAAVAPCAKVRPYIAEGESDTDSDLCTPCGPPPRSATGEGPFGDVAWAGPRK
KCNQ2 block: KCNQ2 (rat) channel inhibition; CHO-K1 KCNQ2, FluxOR thallium flux, 20 min; active compounds read low; B-score at 10 µM; O88943; AID 2156; actives 1.1% (n = 310,000);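 active = fluorescence ratio B-score at most minus 3 library SDs, with starting brightness B-score within 2 library SDs, cut at about -5.5 in these data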
Numbers stand for hits; . = inactive; / = no result shown. The list is not random: actives were taken first. Their share in the collection is about 1.6%.

SMILES	KCNQ2 pot	KCNQ2 block
C/C(=C\c1ccccc1)C(=O)NCc1ccco1	.	.
CC(C)CC(COCc1cccc(C(F)(F)F)c1)N1CCN(C(=O)c2cccc(C(F)(F)F)c2)CCC1=O (stereo not drawn)	/	.
CCOc1ccccc1NC(=O)C(OC(=O)c1ccc(CC)cc1)c1ccccc1 (stereo not drawn)	.	-6.43
O=C(Nc1cccc(S(=O)(=O)N2CCCCC2)c1)c1ccc([N+](=O)[O-])o1	8.5	.
Cc1ccc(-c2cc(C(=O)NCc3ccccn3)c3ccccc3n2)cc1C	.	-6.1
Oc1ccccc1-c1n[nH]c(=S)n1Cc1ccccc1	.	.
CC[n+]1c(/C=C/Nc2ccccc2)sc2ccccc21	.	.
O=C(Nc1ccc(F)cc1F)c1cccn1-c1ncc(C(F)(F)F)cc1Cl	/	.
COc1ccc(S(=O)(=O)N2CCCC2CNC(=O)C(=O)Nc2cccc(F)c2)cc1 (stereo not drawn)	/	.
O=C(O)/C=C/C(=O)Nc1ccc(Oc2ncnc3cc(Cl)ccc23)nc1	/	.
COc1cccc(CN(C)C(=O)c2cc(-c3ccc(OC)c(OC)c3)nc3ccccc23)c1	.	-6
Cc1ccc(N=Nc2ccc(O)cc2)c(Br)c1	.	-5.7
O=C(Nc1ccc2c(c1)OCCO2)c1cc2sccc2n1Cc1ccc(F)cc1	.	-6.1
COc1ccccc1NC(=S)NCCc1ccc(Cl)cc1	.	-6.2
O=C(NCC(c1ccco1)N1CCc2ccccc2C1)c1cccc(F)c1 (stereo not drawn)	.	-5.8
Cc1ccc(S(=O)(=O)NCC(C)n2nc(C)nc2C)cc1 (stereo not drawn)	.	.
O=C1C(Cl)=C(Nc2ccccc2)C(=O)c2ccccc21	/	.
COc1cccc(-c2nn(-c3ccc(C)cc3)cc2C(=O)NCC(c2cccs2)N2CCOCC2)c1 (stereo not drawn)	.	-6.9
O=S(=O)(c1ccccc1Cl)N1CCCC(c2nc(-c3cccnc3)no2)C1 (stereo not drawn)	.	.
O=C(CCCCCCCC(=O)c1ccccc1)c1ccccc1	.	-6.2
Cc1ccc(CN2CCN(/N=C/c3ccc(C(F)(F)F)cc3)CC2)c(C)c1	/	.
CC1C/C(=C\c2ccccc2[N+](=O)[O-])c2nc3ccccc3c(C(=O)O)c2C1 (stereo not drawn)	.	-5.8
COC(=O)c1cn(NC(=O)c2cccc(F)c2)c(=O)c2ccccc12	/	.
NC(=O)CC1C(=O)N(c2ccccc2)C(=S)N1NC(=O)c1ccccc1 (stereo not drawn)	/	.
CCOC(=O)C1CCN(C(=O)c2cccc(Cl)c2)CC1	.	.
SMILES	KCNQ2 pot	KCNQ2 block
CCOc1cc(N(CC)CC)ccc1/C=C(/C#N)c1nc2ccccc2[nH]1	.	-8.4
Cc1ccc(C(=O)COC(=O)C2C3C=CC(C3)C2C(=O)OCC(=O)c2ccc(C)c(C)c2)cc1C (stereo not drawn)	.	-7.48
C=CCn1c(CSCc2ccccc2)nnc1SCC(=O)N1CCN(c2ccccc2)CC1	/	.
Cc1c(NS(=O)(=O)c2ccc(NC(=O)CCC(=O)O)cc2)c(=O)n(-c2ccccc2)n1C	/	.
O=C(CN(Cc1ccco1)S(=O)(=O)c1cccs1)Nc1ccccc1C(F)(F)F	.	-7
COc1ccc(Cl)cc1NC(=O)CN(C)C1CCCCC1	/	.
Cc1noc(C)c1CSc1nc2[nH]ncc2c(=O)n1-c1ccccc1	/	.
COc1cccc(N2CCN(C(=O)c3cccn4c(=O)c5c(C)c(C)sc5nc34)CC2)c1	/	.
O=C(NCCCN1CCOCC1)c1ccc2c(c1)N(Cc1c(F)cccc1Cl)C(=O)CS2	.	.
Cc1ccc(OC(=O)CCNC(=O)c2ccccc2Cl)c(Br)c1	/	.
CC1CCC(=O)N(CCC#N)CC1 (stereo not drawn)	.	.
N#C/C(=C\c1ccc(F)c(Cl)c1)S(=O)(=O)c1ccccn1	/	.
Cc1ccc2c(c1)N(C(=O)CCC(=O)Nc1ccccc1Br)CC(C)O2 (stereo not drawn)	/	.
N#Cc1cccc(NC(=O)c2cncn2-c2ccccc2)c1	/	.
O=C(CNC(=O)c1nc[nH]c1C(=O)N1CCNCC1)OCc1ccccc1	.	.
C/C=C(\C)C(=O)OC1c2c(ccc3ccc(=O)oc23)OC(C)(C)C1OC(C)=O (stereo not drawn)	.	.
COC(=O)C(CC(=O)c1ccc(Br)cc1)n1nc(C)cc1C (stereo not drawn)	.	.
CNC(=O)N(O)C1N(/N=C/c2ccc(SC)cc2)C(=S)SC1(C)C (stereo not drawn)	/	.
Cc1cccc(N2CCN(C(=O)c3ccoc3C)CC2)c1C	/	.
Cc1ccc(C(=O)NCCc2ccc(F)cc2)s1	/	.
Cc1ccc(C)c(OCCC(=O)NCCc2ccc(F)cc2)c1	/	.
COc1ccc(CN(C)C(=O)c2sccc2-c2ccccc2)c(OC)c1	/	.
c1ccc2c(c1)nc(N1CCOCC1)c1nncn12	/	.
COc1ccc(OC)c(NC(=S)N2CCN(Cc3ccccc3)CC2)c1	.	.
Oc1ccc(O)c(Cc2nc3ccccc3s2)c1	.	-5.56
SMILES	KCNQ2 pot	KCNQ2 block
C=CCOC(=O)C1=C(C)NC(SCC(=O)OCC)=C(C#N)C1c1ccc(O)c(OC)c1 (stereo not drawn)	.	-8.1
O=C(c1cc(-c2cccc(Br)c2)nc2ccccc12)N1CCCC1	/	.
O=C(Cc1ccccc1)Nc1ccc(N2CCCC2)cc1	.	.
O=[N+]([O-])c1ccc(-c2csc(N3CCc4ccccc4C3)n2)cc1	/	.
Cc1cc(NC(=O)CSc2nnc(COc3ccccc3)n2Cc2ccco2)no1	.	.
CN(CC(=O)Nc1c(Cl)cccc1Cl)C(=O)c1cc2ccccc2cc1O	/	.
O=C(CSc1nc2nc(-c3cccs3)cc(C(F)(F)F)c2c(=O)[nH]1)C(F)(F)F	.	.
O=C(COc1ccc(Br)cc1)N1CCNC1=O	.	.
O=C1/C(=C/c2cccc3ccccc23)CCCc2ccccc21	.	-6.64
Cc1nc2cc(F)ccc2n1C1CCN(S(=O)(=O)c2ccccc2)CC1	.	.
CCN(CC)S(=O)(=O)c1cc(-c2nnc(-c3ccc(Br)cc3)o2)ccc1Cl	.	-6.1
O=C(CNC(c1ccccc1)c1ccccc1)NCc1ccccc1Cl	.	-6
CCOC(=O)C1CCCN(C(=O)c2cc(Nc3ccc(OC)cc3OC)nc3ccccc23)C1 (stereo not drawn)	.	-7.6
O=C(Nc1ccccc1)/C(=C/c1cccc(Br)c1)NC(=O)c1ccco1	.	.
CCn1c(SCc2c(Cl)cccc2Cl)nc2nc3c(cc2c1=O)CCCC3	.	-6.7
CC(c1ccccc1)C(NC(=O)OCC1c2ccccc2-c2ccccc21)C(=O)O (stereo not drawn)	.	.
CC(C)CCNC(=O)C1CCN(S(=O)(=O)c2ccc3c(c2)CC(C)N3C(=O)C2CCC2)CC1 (stereo not drawn)	.	.
Oc1cc2c(cc1CN1CCN(c3cccc(C(F)(F)F)c3)CC1)CCC2	.	-7.26
CC(OC(=O)CN1C(=O)NC2(CCCC2)C1=O)C(=O)Nc1cccc(Cl)c1 (stereo not drawn)	.	.
CS(=O)(=O)N(CC(=O)Nc1ccc(F)cc1F)C1CCCCC1	.	.
Cc1c(Cl)ccc2c(C(=O)Nc3cc(C(C)(C)C)on3)cc(-c3ccccn3)nc12	.	-5.93
CO/C=C\C=C/c1nnn(-c2ccc(Cl)cc2)n1	.	-6.86
Cc1cc2c(ncn2Cc2ccccc2)c(N)c1C	.	.
CN(C)/C=N/c1sc2c(c1C#N)CCCCC2	.	.
